Laboratory results taken from PubChem BioAssay (NCI).
This is part of a sample that, as a whole, favours compounds with a hit. Of some 79,000 tested, about 15% had one in any assay. Unmarked numbers belong to inactive results. Activity calls are given as the source filed them. Rule as the data show it: active = growth inhibition above about 70%; inactive = the rest.

experiment: NCI Yeast Anticancer Drug Screen. Data for the bub3 strain (AID 167); conditions: S. cerevisiae bub3 mutant strain, at 50.0 µM, active compounds read high
How it was run: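 Growth of a checkpoint-deficient yeast mutant is measured after compound exposure. Values represent inhibition relative to vehicle.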

| SMILES | growth inhibition |
| --- | --- |
| C=CCOC(=O)NC(CCC(=O)OC)C(=O)O (stereo not given) | -2.45% |
| Cc1ccc(/C=C/C(=O)c2c([O-])on[n+]2-c2ccccc2)cc1 | 5% |
| COC(=O)c1cc(C)c(C)c2c1NC(=O)CNC2=O | -3.7% |
| CCOC(=O)C1C(NNC(N)=O)CN(C(=O)OCC)C1C(=O)OCC (stereo not given) | 8.45% |
| CCOC(=O)/C=C(/C)C#N | 9.55% |
| N#Cc1ccccc1C#N | -4.7% |
| C[N+](C)(C)c1ccc(C(N)C(=O)O)cc1 (stereo not given) | -41.7% |
| O=C(O)CCC(=O)Nc1cccc(C(F)(F)F)c1 | 15.2% |
| C=C(C(N)=O)c1ccc([N+](=O)[O-])o1 | 19.8% |
| CCCCN(CCCC)c1ccc(S(=O)(=O)c2ccc(N(CCCC)CCCC)cc2)cc1 | -2.35% |
| Oc1ccccc1C=Nc1ccc(N2CCOCC2)cc1 | 2.05% |
| COC(=O)C[C@H](C)[C@H](C)CC(=O)O | -0.45% |
| CC1CN(C(=O)/C=C/C(=O)OC2CCCCC2)C(C)CN1C(=O)/C=C/C(=O)OC1CCCCC1 (stereo not given) | -4.45% |
| COC(=O)c1csnn1 | 4.3% |
| Cc1cccc(CC(N)C(=O)O)c1 (stereo not given) | 4% |
| NC(=O)c1ccc(S(=O)(=NS(=O)(=O)c2ccccc2)c2ccc(C(N)=O)cc2)cc1 | -25.6% |
| COC(=O)c1nc2n[nH]c(N)c2c2c1CCCCCCCCCC2 | 1.4% |
| CC(CCC(=O)O)C1CCC2C3CCC4CCCCC4(C)C3CCC12C (stereo not given) | 51.2% |
| NCCN(CCN)/[N+]([O-])=N/O | 0.65% |
| O=C([O-])[C+](C=Cc1cccc2ccccc12)C(=O)O | 3.35% |

| SMILES | growth inhibition |
| --- | --- |
| COc1ccc(-c2cc(=O)c3c([nH]2)CCCC3)cc1 | -4.3% |
| CCOC(=O)C(C)c1nc2cc(N3CCOCC3)c(F)cc2[nH]c1=O (stereo not given) | 5.7% |
| Cc1nc2ccc(-c3ccccc3)cc2nc1C | -5.05% |
| CN(C)P(=O)(Nc1ccc(Cl)cc1)Nc1ccc(Cl)cc1 | 12.7% |
| c1ccc(CCCCc2ccc(CCCCc3ccccc3)cc2)cc1 | -2.2% |
| CCN1CCCC(C#N)(c2ccccc2)CC1 (stereo not given) | 3.2% |
| Cc1c(C)c2cc3c(=O)c(CCl)coc3c(C)c2oc1=O | -7.15% |
| C/C(CC(C)C)=N\NC(=O)Nc1ccccc1Cl | 26.7% |
| CC(=O)OC1CC2C(C)(CCC3C2(C)CCC2(C)C4CC(C)(C)CCC4(C)CCC32C)C1C (stereo not given) | -3.2% |
| O=c1nc(NC(c2ccccc2)(c2ccccc2)c2ccccc2)ccn1CCCl | -20.9% |
| Nc1nc(C2CCCC2)c(Br)c(=O)[nH]1 | 2.7% |
| CC(=O)Nc1cc(=O)[nH]c2c1CCC2 | -3.6% |
| CCOC(O)C(F)(F)C(F)(F)C(F)(F)F (stereo not given) | -7.95% |
| COC1/C=C/OC2(C)Oc3c(C)c(O)c4c(c3C2=O)C(N)=C(Nc2ccccc2)C(=NC(=O)C(C)=CC=CC(C)C(O)C(C)C(O)C(C)C(OC(C)=O)C1C)C4=O (stereo not given) | 16.9% |
| O=C(O)c1c(Br)c(Br)c(Br)c(Br)c1C(=O)Nc1cccc2c(O)cccc12 | 24.3% |
| COc1cc(NS(=O)(=O)c2ccccc2)ccc1C | 22.4% |
| O=[N+]([O-])c1ccc2nc[nH]c2c1 | -0.2% |
| CC[N+](C)(CC)CCNc1cc2c(c3c(=O)c4ccccc4sc13)CCCC2 | 99% (active) |
| COC1=CC(=O)C(C)=CC1=O | 16.3% |
| CC1CC(=O)CCC2(C)C(OC(C)(C)C)CCC12 (stereo not given) | 33.2% |

experiment: NCI Yeast Anticancer Drug Screen. Data for the mlh1 rad18 strain (AID 175); conditions: S. cerevisiae mlh1 rad18 strain growth inhibition; at 50.0 µM; active compounds read high
How it was run: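 Test agents were incubated with a yeast strain of defined genotype (DNA damage repair defect). Inhibition of growth was derived by comparison with vehicle-exposed cultures.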

| SMILES | growth inhibition |
| --- | --- |
| C=CCOC(=O)NC(CCC(=O)OC)C(=O)O (stereo not given) | -0.2% |
| Cc1ccc(/C=C/C(=O)c2c([O-])on[n+]2-c2ccccc2)cc1 | -4.8% |
| COC(=O)c1cc(C)c(C)c2c1NC(=O)CNC2=O | 7.95% |
| CCOC(=O)C1C(NNC(N)=O)CN(C(=O)OCC)C1C(=O)OCC (stereo not given) | 10.4% |
| CCOC(=O)/C=C(/C)C#N | 2.9% |
| N#Cc1ccccc1C#N | -0.4% |
| C[N+](C)(C)c1ccc(C(N)C(=O)O)cc1 (stereo not given) | 2.8% |
| O=C(O)CCC(=O)Nc1cccc(C(F)(F)F)c1 | 4.3% |
| C=C(C(N)=O)c1ccc([N+](=O)[O-])o1 | 90% (active) |
| CCCCN(CCCC)c1ccc(S(=O)(=O)c2ccc(N(CCCC)CCCC)cc2)cc1 | 18.6% |
| Oc1ccccc1C=Nc1ccc(N2CCOCC2)cc1 | -2.35% |
| COC(=O)C[C@H](C)[C@H](C)CC(=O)O | -12.9% |
| CC1CN(C(=O)/C=C/C(=O)OC2CCCCC2)C(C)CN1C(=O)/C=C/C(=O)OC1CCCCC1 (stereo not given) | -27.2% |
| COC(=O)c1csnn1 | 10.2% |
| Cc1cccc(CC(N)C(=O)O)c1 (stereo not given) | -9.8% |
| NC(=O)c1ccc(S(=O)(=NS(=O)(=O)c2ccccc2)c2ccc(C(N)=O)cc2)cc1 | -1.6% |
| COC(=O)c1nc2n[nH]c(N)c2c2c1CCCCCCCCCC2 | 12.1% |
| CC(CCC(=O)O)C1CCC2C3CCC4CCCCC4(C)C3CCC12C (stereo not given) | 49.5% |
| NCCN(CCN)/[N+]([O-])=N/O | 16.9% |
| O=C([O-])[C+](C=Cc1cccc2ccccc12)C(=O)O | 31.3% |

| SMILES | growth inhibition |
| --- | --- |
| COc1ccc(-c2cc(=O)c3c([nH]2)CCCC3)cc1 | 5.55% |
| CCOC(=O)C(C)c1nc2cc(N3CCOCC3)c(F)cc2[nH]c1=O (stereo not given) | 4.95% |
| Cc1nc2ccc(-c3ccccc3)cc2nc1C | 3.7% |
| CN(C)P(=O)(Nc1ccc(Cl)cc1)Nc1ccc(Cl)cc1 | 7.5% |
| c1ccc(CCCCc2ccc(CCCCc3ccccc3)cc2)cc1 | 6.1% |
| CCN1CCCC(C#N)(c2ccccc2)CC1 (stereo not given) | -4.1% |
| Cc1c(C)c2cc3c(=O)c(CCl)coc3c(C)c2oc1=O | -5.95% |
| C/C(CC(C)C)=N\NC(=O)Nc1ccccc1Cl | 6.35% |
| CC(=O)OC1CC2C(C)(CCC3C2(C)CCC2(C)C4CC(C)(C)CCC4(C)CCC32C)C1C (stereo not given) | 3.2% |
| O=c1nc(NC(c2ccccc2)(c2ccccc2)c2ccccc2)ccn1CCCl | -9.7% |
| Nc1nc(C2CCCC2)c(Br)c(=O)[nH]1 | -8.75% |
| CC(=O)Nc1cc(=O)[nH]c2c1CCC2 | -4.7% |
| CCOC(O)C(F)(F)C(F)(F)C(F)(F)F (stereo not given) | 20.1% |
| COC1/C=C/OC2(C)Oc3c(C)c(O)c4c(c3C2=O)C(N)=C(Nc2ccccc2)C(=NC(=O)C(C)=CC=CC(C)C(O)C(C)C(O)C(C)C(OC(C)=O)C1C)C4=O (stereo not given) | 39.9% |
| O=C(O)c1c(Br)c(Br)c(Br)c(Br)c1C(=O)Nc1cccc2c(O)cccc12 | 44.9% |
| COc1cc(NS(=O)(=O)c2ccccc2)ccc1C | 24.9% |
| O=[N+]([O-])c1ccc2nc[nH]c2c1 | 43.1% |
| CC[N+](C)(CC)CCNc1cc2c(c3c(=O)c4ccccc4sc13)CCCC2 | 99% (active) |
| COC1=CC(=O)C(C)=CC1=O | 7.5% |
| CC1CC(=O)CCC2(C)C(OC(C)(C)C)CCC12 (stereo not given) | 21.1% |
